Laboratory results: PubChem BioAssay
For part of these data: Measured potencies and affinities stand elsewhere. The source made the active and inactive calls. Unless noted, how the calls were made is not given here.

How the values were obtained:
[1] = antimalarial activity against Dd2 strain (AID 2302;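 active means growth inhibition above 50% at the single 2 µM test dose, taken to imply half-maximal potency below 2 µM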;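 further: 0% = DMSO untreated growth and 100% = chloroquine plus artemisinin killed control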); settings: P. falciparum Dd2 in RBCs, LDH growth readout, 72 h; at 2 µM; hits give high values
[2] = human hepatoma cell viability loss – ATP luminescence, cytotoxicity control for P. falciparum antimalarial project, primary screen (AID 2303;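 active means inhibition above 50%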;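 further: 0% = DMSO wells and 100% = digitonin-killed cells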); settings: HepG2 viability, 24-48 h, at 10 µM, hits give high values
[3] = target: L-lactate dehydrogenase (Plasmodium falciparum (isolate CDC / Honduras)) (UniProt Q27743); assay: PfLDH activity inhibition – cell lysate, 3D7 strain, counter-screen for P. falciparum growth inhibition project (AID 2304);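 further: 0% = vehicle and 100% = reference inhibitor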; settings: P. falciparum 3D7 crude extract, LDH APAD/NBT absorbance; at 2 µM; hits give high values
[4] = inhibition of 3D7 malaria parasite growth – strain 3D7 (AID 2306);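 further: 0% = DMSO wells and 100% = chloroquine plus artemisinin control wells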; settings: P. falciparum 3D7 erythrocytic growth, LDH absorbance, 72 h; at 2 µM; hits give high values
[5] = target: Calcium-dependent protein kinase 1 (Plasmodium falciparum (isolate 3D7)) (UniProt P62344); assay: PfCDPK1 kinase inhibitors, biochemical, TCAMS library (AID 1159585; cut-off not given, nearly all actives have IC50 up to about 0.98 µM;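 further: inhibitors leave more ATP so luminescence rises with inhibition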); settings: recombinant PfCDPK1, Kinase-Glo ATP depletion luminescence
[6] = target: Plasmodium falciparum protein kinase 6 (PK6, PF3D7_1337100) (UniProt Q8IDW1); assay: PfPK6 kinase inhibitors, biochemical, TCAMS library (AID 1159586); settings: recombinant PfPK6, Kinase-Glo ATP depletion luminescence
[7] = target: Protein kinase 7 (PK7), Plasmodium falciparum 3D7 (PF3D7_0213400) (UniProt Q7YTF7); assay: inhibition of Plasmodium PK7 catalytic activity – biochemical, TCAMS antimalarial set, Kinase-Glo luminescence (AID 1159587); settings: recombinant PfPK7, Kinase-Glo ATP depletion luminescence
[8] = target: Calcium-dependent protein kinase 4 (Plasmodium falciparum (isolate 3D7)) (UniProt Q8IBS5); assay: PfCDPK4 kinase inhibitors, biochemical, TCAMS library (AID 1159588; cut-off not given, nearly all actives have IC50 up to about 0.91 µM); settings: recombinant PfCDPK4, Kinase-Glo ATP depletion luminescence
Calcium-dependent protein kinase 4 (Plasmodium falciparum (isolate 3D7)), sequence (Q8IBS5 whole entry, looked up): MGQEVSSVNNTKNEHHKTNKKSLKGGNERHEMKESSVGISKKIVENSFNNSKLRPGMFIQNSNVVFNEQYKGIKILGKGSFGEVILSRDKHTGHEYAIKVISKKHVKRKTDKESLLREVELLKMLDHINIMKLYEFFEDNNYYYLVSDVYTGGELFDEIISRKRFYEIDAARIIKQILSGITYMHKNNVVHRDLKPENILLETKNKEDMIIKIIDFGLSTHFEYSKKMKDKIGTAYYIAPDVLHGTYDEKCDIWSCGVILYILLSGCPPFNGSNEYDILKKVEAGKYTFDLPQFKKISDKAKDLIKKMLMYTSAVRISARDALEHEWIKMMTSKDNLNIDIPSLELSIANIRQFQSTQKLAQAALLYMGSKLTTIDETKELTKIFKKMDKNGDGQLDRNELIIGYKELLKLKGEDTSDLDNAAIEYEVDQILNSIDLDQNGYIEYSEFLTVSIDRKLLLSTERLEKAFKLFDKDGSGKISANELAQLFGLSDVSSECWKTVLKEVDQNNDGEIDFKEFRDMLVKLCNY

Plasmodium falciparum protein kinase 6 (PK6, PF3D7_1337100), sequence (Q8IDW1 1-305): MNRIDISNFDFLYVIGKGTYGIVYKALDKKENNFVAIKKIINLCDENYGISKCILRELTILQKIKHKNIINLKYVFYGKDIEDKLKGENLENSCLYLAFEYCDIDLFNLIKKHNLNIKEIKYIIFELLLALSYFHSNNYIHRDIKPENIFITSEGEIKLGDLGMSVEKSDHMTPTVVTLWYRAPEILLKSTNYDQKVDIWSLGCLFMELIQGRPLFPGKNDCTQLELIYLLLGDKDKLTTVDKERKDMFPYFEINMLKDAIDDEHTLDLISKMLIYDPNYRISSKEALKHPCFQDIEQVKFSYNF
Protein kinase 7 (PK7), Plasmodium falciparum 3D7 (PF3D7_0213400), sequence (Q7YTF7 1-343): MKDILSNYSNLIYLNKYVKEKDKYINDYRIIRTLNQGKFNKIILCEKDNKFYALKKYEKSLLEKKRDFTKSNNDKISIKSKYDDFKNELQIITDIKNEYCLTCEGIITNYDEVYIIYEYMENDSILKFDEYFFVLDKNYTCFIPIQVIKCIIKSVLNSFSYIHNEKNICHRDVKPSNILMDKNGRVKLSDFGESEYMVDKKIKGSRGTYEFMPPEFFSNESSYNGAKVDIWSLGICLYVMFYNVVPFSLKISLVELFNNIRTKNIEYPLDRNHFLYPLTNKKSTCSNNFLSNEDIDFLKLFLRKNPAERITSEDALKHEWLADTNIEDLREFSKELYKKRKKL
Calcium-dependent protein kinase 1 (Plasmodium falciparum (isolate 3D7)), sequence (P62344 whole entry, looked up): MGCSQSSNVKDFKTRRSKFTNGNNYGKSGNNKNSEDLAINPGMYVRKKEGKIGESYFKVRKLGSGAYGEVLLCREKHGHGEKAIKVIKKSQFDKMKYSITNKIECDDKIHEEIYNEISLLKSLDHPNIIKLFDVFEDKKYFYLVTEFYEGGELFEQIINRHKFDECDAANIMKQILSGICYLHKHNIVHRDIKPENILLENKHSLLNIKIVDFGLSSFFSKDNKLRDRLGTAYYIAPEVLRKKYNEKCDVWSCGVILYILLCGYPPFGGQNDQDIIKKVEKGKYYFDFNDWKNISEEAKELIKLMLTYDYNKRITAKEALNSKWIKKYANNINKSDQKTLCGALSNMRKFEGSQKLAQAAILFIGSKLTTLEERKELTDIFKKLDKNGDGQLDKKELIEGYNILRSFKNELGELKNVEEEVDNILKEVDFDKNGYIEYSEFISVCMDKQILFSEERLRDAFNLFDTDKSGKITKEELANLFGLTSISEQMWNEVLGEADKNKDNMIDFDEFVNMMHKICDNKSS
L-lactate dehydrogenase (Plasmodium falciparum (isolate CDC / Honduras)), sequence (Q27743 whole entry, looked up): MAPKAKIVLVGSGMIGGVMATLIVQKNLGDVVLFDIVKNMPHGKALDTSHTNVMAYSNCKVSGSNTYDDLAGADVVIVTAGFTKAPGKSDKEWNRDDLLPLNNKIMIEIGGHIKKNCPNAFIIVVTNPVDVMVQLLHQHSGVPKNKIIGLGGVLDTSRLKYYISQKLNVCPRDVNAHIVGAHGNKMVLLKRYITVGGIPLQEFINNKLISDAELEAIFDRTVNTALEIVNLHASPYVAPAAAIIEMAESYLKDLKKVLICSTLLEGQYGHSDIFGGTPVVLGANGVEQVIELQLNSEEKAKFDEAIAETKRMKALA

Cc1cc(N[C@@H](Cc2ccccc2)C(=O)NC2CCCC2)nc(NCc2ccccc2C)n1
inactive: growth inhibition [1] 20% | inhibition [2] 2% | inhibition [3] 3% | outcome [5] | outcome [6] | outcome [7] | outcome [8]
active: growth inhibition [4] 91%

Cc1ccccc1C1CCN(C2CCC(NC(=O)/C=C/c3ccc(F)cc3)CC2)CC1 (configuration not stated)
inactive: growth inhibition [1] 30% | inhibition [3] -2% | outcome [5] | outcome [6] | outcome [7] | outcome [8]
active: inhibition [2] 61% | growth inhibition [4] 87%

CCCN(CCC)c1nn2c(=O)c(C(=O)N3CCN(Cc4ccccc4)CC3)cnc2s1
inactive: inhibition [2] -22% | inhibition [3] -2% | outcome [5] | outcome [6] | outcome [7] | outcome [8]
active: growth inhibition [1] 89% | growth inhibition [4] 84%

Cc1cccc2[nH]c(-c3cccc(-c4cccc(CNCc5ccc(S(C)(=O)=O)cc5)c4)c3)nc12
inactive: inhibition [2] 13% | inhibition [3] 0% | outcome [5] | outcome [6] | outcome [7] | outcome [8]
active: growth inhibition [1] 66% | growth inhibition [4] 100%

COc1ccc2c(=O)c(I)c(C)[nH]c2c1
active: growth inhibition [1] 96% | growth inhibition [4] 96%
inactive: inhibition [2] 27% | inhibition [3] 4% | outcome [5] | outcome [6] | outcome [7] | outcome [8]

Cc1cc(C)cc(OCC(O)CN(Cc2cc(Cl)cc(Cl)c2)C(=O)Nc2ccccc2Cl)c1 (configuration not stated)
active: growth inhibition [4] 93%
inactive: growth inhibition [1] 37% | inhibition [2] -1% | inhibition [3] 2% | outcome [5] | outcome [6] | outcome [7] | outcome [8]

Oc1ccc2[nH]c(-c3cccc(F)c3)nc2c1CN1CCCC1
inactive: growth inhibition [1] 47% | inhibition [2] 0% | inhibition [3] 5% | outcome [5] | outcome [6] | outcome [7] | outcome [8]
active: growth inhibition [4] 100%

N#CN1CC[C@H](CS(=O)(=O)c2cccc(Br)c2)C1
inactive: inhibition [2] 8% | inhibition [3] -2% | outcome [5] | outcome [6] | outcome [7] | outcome [8]
active: growth inhibition [1] 74% | growth inhibition [4] 88%

Cc1cnc2ccc(NS(=O)(=O)c3sc4ccc(Cl)cc4c3C)cc2c1N1CCNCC1
active: growth inhibition [4] 99%
inactive: growth inhibition [1] -1% | inhibition [2] -9% | inhibition [3] 4% | outcome [5] | outcome [6] | outcome [7] | outcome [8]

O=C(Cc1ccccc1)NC(Nc1ccc([N+](=O)[O-])cc1)C(Cl)(Cl)Cl (configuration not stated)
inactive: inhibition [2] 21% | inhibition [3] 1% | outcome [5] | outcome [6] | outcome [7] | outcome [8]
active: growth inhibition [1] 100% | growth inhibition [4] 99%

Cc1cc(N(C)C)nc(Nc2ccc(NC(=O)CCc3ccccc3)cc2)n1
inactive: inhibition [2] 20% | inhibition [3] 1% | outcome [5] | outcome [6] | outcome [7] | outcome [8]
active: growth inhibition [1] 84% | growth inhibition [4] 100%

Cc1ccc(NC(=O)N2CCN(CCCCCNC(=O)/C=C/c3ccc(Cl)c(Cl)c3)CC2)cc1C
inactive: growth inhibition [1] -5% | inhibition [2] 7% | inhibition [3] 0% | outcome [5] | outcome [6] | outcome [7] | outcome [8]
active: growth inhibition [4] 94%

COC(=O)[C@@H](NC(=O)[C@H](Cc1ccc(OC)c(OC)c1)Nc1ccc(C#N)c2ccccc12)c1ccc(O)cc1
inactive: inhibition [2] 6% | inhibition [3] 5% | outcome [5] | outcome [6] | outcome [7] | outcome [8]
active: growth inhibition [1] 100% | growth inhibition [4] 101%

O=C(Nc1ccc(-c2nc3ccccc3[nH]2)cc1)c1cncc(Br)c1
active: growth inhibition [4] 95%
inactive: growth inhibition [1] 49% | inhibition [2] 35% | inhibition [3] 1% | outcome [5] | outcome [6] | outcome [7] | outcome [8]

CON=Cc1ccn(-c2ccc(O)c3c2C[C@H]2C[C@H]4[C@H](N(C)C)C(=O)C(C(N)=O)=C(O)[C@@]4(O)C(=O)C2=C3O)c1
active: growth inhibition [1] 70% | growth inhibition [4] 96%
inactive: inhibition [2] 3% | inhibition [3] -1% | outcome [5] | outcome [6] | outcome [7] | outcome [8]

Cc1ccccc1C1CCN(c2ccc(NC(=O)c3ccc(Cl)nc3)cc2)CC1
active: growth inhibition [1] 82% | growth inhibition [4] 92%
inactive: inhibition [2] 43% | inhibition [3] -2% | outcome [5] | outcome [6] | outcome [7] | outcome [8]

CCN(CC)CCNc1ccnc2ccc3ccccc3c12
active: growth inhibition [1] 67% | growth inhibition [4] 100%
inactive: inhibition [2] 5% | inhibition [3] 6% | outcome [5] | outcome [6] | outcome [7] | outcome [8]

Nc1c2c(nc3ccc(C(=O)Nc4ccccc4)cc13)CCCC2
inactive: inhibition [2] 20% | inhibition [3] -3% | outcome [5] | outcome [6] | outcome [7] | outcome [8]
active: growth inhibition [1] 78% | growth inhibition [4] 100%

Cc1cc(=O)c(-c2ccc(Oc3ccc(C(F)(F)F)cc3)cc2)c(C)n1O
inactive: inhibition [2] 18% | inhibition [3] 0% | outcome [5] | outcome [6] | outcome [7] | outcome [8]
active: growth inhibition [1] 78% | growth inhibition [4] 94%

NC(=NCc1ccccc1Cl)NCCc1c[nH]c2ccccc12
active: growth inhibition [4] 83%
inactive: growth inhibition [1] 45% | inhibition [2] 16% | inhibition [3] 2% | outcome [5] | outcome [6] | outcome [7] | outcome [8]

CC(C)C(=O)NC(c1cccs1)c1cc(Cl)c2cccnc2c1O (configuration not stated)
active: growth inhibition [1] 91% | growth inhibition [4] 91%
inactive: inhibition [2] 23% | inhibition [3] -2% | outcome [5] | outcome [6] | outcome [7] | outcome [8]

C[C@H]1[C@H](c2cccc(Cl)c2)OCC(C)(C)N1C(=O)CCN1CCCCC1
inactive: growth inhibition [1] 5% | inhibition [2] 2% | inhibition [3] -1% | outcome [5] | outcome [6] | outcome [7] | outcome [8]
active: growth inhibition [4] 88%

C[C@H](Cc1ccc(S(=O)(=O)c2ccc(C[C@@H](C)NC[C@H](O)c3cccc(Cl)c3)cc2)cc1)NC[C@H](O)c1cccc(Cl)c1
active: growth inhibition [1] 98% | inhibition [2] 100% | growth inhibition [4] 99%
inactive: inhibition [3] -9% | outcome [5] | outcome [6] | outcome [7] | outcome [8]

S=C(NN=Cc1ccccn1)Nc1ccc(Cl)c(Cl)c1
inactive: inhibition [2] 40% | inhibition [3] 5% | outcome [5] | outcome [6] | outcome [7] | outcome [8]
active: growth inhibition [1] 85% | growth inhibition [4] 98%

Cc1cc(-c2cccc(CNC3CCN(C)CC3)c2)ccc1S(=O)(=O)NCc1ccccc1
inactive: inhibition [3] 4% | outcome [5] | outcome [6] | outcome [7] | outcome [8]
active: growth inhibition [1] 90% | inhibition [2] 53% | growth inhibition [4] 99%

O=C(Nc1ccc(OC2CCN(Cc3ccco3)CC2)c(Cl)c1)c1ccc2ncccc2c1
active: growth inhibition [4] 97%
inactive: growth inhibition [1] 40% | inhibition [2] -5% | inhibition [3] -4% | outcome [5] | outcome [6] | outcome [7] | outcome [8]

O=C(Nc1ccc2ccccc2c1)c1ccc(CN2CCC(Cc3ccccc3)CC2)cc1
active: growth inhibition [4] 95%
inactive: growth inhibition [1] 10% | inhibition [2] 38% | inhibition [3] -8% | outcome [5] | outcome [6] | outcome [7] | outcome [8]

O=C(NCC(CCCN1CCC(c2c[nH]c3ccccc23)CC1)c1ccccc1)Nc1ccc(Cl)c(Cl)c1 (configuration not stated)
inactive: inhibition [2] 38% | inhibition [3] 1% | outcome [5] | outcome [6] | outcome [7] | outcome [8]
active: growth inhibition [1] 64% | growth inhibition [4] 101%

O=C(Nc1cccc(-c2ccc(-c3nc4ccccc4[nH]3)cc2)c1)Nc1ccc(F)c(F)c1F
inactive: growth inhibition [1] 38% | inhibition [2] 45% | inhibition [3] 5% | outcome [5] | outcome [6] | outcome [7] | outcome [8]
active: growth inhibition [4] 100%

O=C(Nc1ccc(-c2ccccc2)cc1)Nc1cccc(Cn2cnc(N3CCCNCC3)cc2=O)c1
active: growth inhibition [4] 88%
inactive: growth inhibition [1] 13% | inhibition [2] 8% | inhibition [3] 4% | outcome [5] | outcome [6] | outcome [7] | outcome [8]

CCCC(=O)Nc1ccc(OCCCN(Cc2cccc(C(F)(F)F)c2)c2ccc(C#N)c(C(F)(F)F)c2)cc1
active: growth inhibition [1] 89% | growth inhibition [4] 90%
inactive: inhibition [2] -12% | inhibition [3] -5% | outcome [5] | outcome [6] | outcome [7] | outcome [8]

COc1ccc(CNC2CCN(c3ccc(NC(=O)c4cccc(Cl)c4)cc3)CC2)cc1OC
active: growth inhibition [4] 96%
inactive: growth inhibition [1] 13% | inhibition [2] 26% | inhibition [3] 6% | outcome [5] | outcome [6] | outcome [7] | outcome [8]

CCOc1cc(CC)ccc1C1CCN(CCCCNC(=O)c2ccc(NC(=O)c3ccc(Cl)cc3)cc2)CC1
active: growth inhibition [1] 58% | growth inhibition [4] 101%
inactive: inhibition [2] 11% | inhibition [3] 5% | outcome [5] | outcome [6] | outcome [7] | outcome [8]

CC(C)(C)c1ccc(CNC(=O)COc2ccc(-c3nnc(-c4cccc([N+](=O)[O-])c4)o3)cc2[N+](=O)[O-])cc1
inactive: growth inhibition [1] 25% | inhibition [2] 10% | inhibition [3] -7% | outcome [5] | outcome [6] | outcome [7] | outcome [8]
active: growth inhibition [4] 93%

CCN(CC)CCN(Cc1ccc(-c2ccc(C(F)(F)F)cc2)cc1)C(=O)Cn1c(CCc2ccc(F)cc2)nc(=O)c2ccccc21
active: growth inhibition [1] 58% | growth inhibition [4] 97%
inactive: inhibition [2] 42% | inhibition [3] -3% | outcome [5] | outcome [6] | outcome [7] | outcome [8]

COc1ccc(CNc2ccc3nc(N)nc(N)c3c2)cc1
active: growth inhibition [1] 84% | growth inhibition [4] 99%
inactive: inhibition [2] 39% | inhibition [3] -4% | outcome [5] | outcome [6] | outcome [7] | outcome [8]

NC(=NCc1ccccc1)Nc1nc(-c2ccc(OCCCn3ccnc3)cc2)cs1
active: growth inhibition [1] 55% | growth inhibition [4] 100%
inactive: inhibition [2] 10% | inhibition [3] 2% | outcome [5] | outcome [6] | outcome [7] | outcome [8]

CC(C)(C)OC(=O)NCc1ccc(Nc2nnc(-c3ccc(OCC(=O)NCc4ccc(C(C)(C)C)cc4)c([N+](=O)[O-])c3)o2)cc1
active: growth inhibition [1] 82% | growth inhibition [4] 96%
inactive: inhibition [2] 10% | inhibition [3] -2% | outcome [5] | outcome [6] | outcome [7] | outcome [8]

COc1c(CCNCCCCNCCc2cc(Cl)c3ccccc3c2OC)cc(Cl)c2ccccc12
inactive: inhibition [3] -7% | outcome [5] | outcome [6] | outcome [7] | outcome [8]
active: growth inhibition [1] 100% | inhibition [2] 99% | growth inhibition [4] 99%
